Test results from PMC5540273 (PLoS ONE, 2017).

Legend:
Details in all cases: concentration: 1 μM, replicates: in singlicate; n = 1
BMPR1A = tested on: BMPR1A
BMPR1B = tested on: BMPR1B
BMPR2 = tested on: BMPR2
BMX = tested on: BMX
BRAF = tested on: BRAF
BRK = tested on: T1, BRK
T1 construct: gene PTK6

BRSK1 = tested on: BRSK1
BRSK2 = tested on: BRSK2
BTK = tested on: BTK
BUB1 = tested on: BUB1
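Also: KINOMEscan kinase panel screen.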

SMILES	%Inh (BMPR1A) [%]	%Inh (BMPR1B) [%]	%Inh (BMPR2) [%]	%Inh (BMX) [%]	%Inh (BRAF) [%]	%Inh (BRK) [%]	%Inh (BRSK1) [%]	%Inh (BRSK2) [%]	%Inh (BTK) [%]	%Inh (BUB1) [%]
COc1ccccc1-c1ccc2c(NC(=O)C3CC3)n[nH]c2n1 [SB-711239]	0	0	10	16	5	2	0	2	32	11
O=C1NC(=O)C(N2CCc3ccccc32)=C1c1ccccc1Cl [SB-373598]	0	8	100	29	1	24	12	9	0	16
O=c1cc(N2CCOCC2)nc2n(Cc3cccc(Cl)c3Cl)ccn12 [GSK2286295]	0	0	0	25	0	8	13	0	0	0
COc1ccc2nc(-c3cccc(C)n3)nc(Nc3ccncc3)c2c1 [GSK204919]	0	0	0	27	0	8	4	0	0	38
COC(=O)c1c(-c2ccccc2)c2cc(C(=O)O)ccc2c(=O)n1Cc1ccccc1	0	3	0	17	90	0	0	0	0	0
CC(C)(C)c1ccc(C(=O)Nc2cn3cc(-c4cccnc4)ccc3n2)cc1	34	0	1	25	0	0	6	25	0	8
O=C(Nc1n[nH]c2nc(-c3nccs3)c(Br)cc12)C1CCCC1 [SB-742609]	0	0	13	0	12	26	93	85	0	37
O=C(Nc1n[nH]c2nc(-c3nccs3)c(Br)cc12)C1CC1 [SB-742251]	0	0	63	0	13	2	95.3	90	26	48
O=C(Nc1ccccc1)Nc1cccc(Oc2ccc3nccn3n2)c1	0	0	0	0	24	0	0	0	0	0
Cc1ccc(NC(=O)Nc2cc(C(C)(C)C)nn2-c2ccccc2)cc1 [GSK1014915]	0	0	37	14	74	20	100	0	0	21
Cc1cccc(-c2cc(Nc3ccncc3)c3ccccc3n2)n1 [GSK223675]	0	0	0	1	0	0	0	0	0	0
Cn1ccc2ncnc(Oc3cccc(C(=O)Nc4ccccc4)c3)c21	5	13	14	0	0	15	0	0	0	8
COC(=O)c1c(-c2ccccc2)c2cc(OC)ccc2c(=O)n1Cc1ccccc1	0	0	0	9	89	0	9	6	54	21
O=C(O)COc1ncnc2cc(-c3ccc4[nH]ncc4c3)sc12	19	18	63	0	19	100	5	1	0	25
O=C(Nc1ccc2c(c1)OCO2)NC1CCN(c2ccnc(Nc3ccc(F)cc3)n2)C1 (stereo not drawn) [GSK1379724]	0	0	18	5	1	16	0	0	0	24
COc1ccc(C2=C(Nc3cccc(C(=O)O)c3)C(=O)NC2=O)cc1 [SB-390765]	13	4	0	17	9	0	0	0	0	0
Fc1cc(Cl)ccc1Nc1ccnc2cc(-c3ccc(CN4CCCCC4)o3)ccc12 [GW560116]	0	0	0	0	0	14	2	0	0	26
CCn1c(-c2cccnc2O)nc2cnccc21 [SB-736715]	0	0	0	0	0	0	0	0	0	6
